The whole screen tested about 300,000 compounds, of which about 3,300 (1.1%) were called active. Inconclusive results (about 6%) are left out. For the sample, actives were picked, then their nearest neighbours and some compounds at random. A number with no mark means an inactive call.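 How the source made its calls: active means more than half of the replicate wells show a fall in the fluorescence ratio signal beyond about 16% (limit read from the data, passing the limit was not always enough); inconclusive means exactly half of the replicate wells pass the set limit; inactive means fewer than half of replicates pass the limit.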

In PubChem BioAssay AID2216 (Broad Institute, 2009) one finds inhibition data, which are given here for 61 compounds.

For the test, the system named is Ran GTPase (GTP-bound) - importin-beta complex. The test is described as follows: inhibitors of RanGTP-importin-beta interaction, primary screen, biochemical, FRET, CFP-Ran, YFP-importin-beta, homogeneous (AID 2216).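 Further: 0% = DMSO wells and 100% = Ran loaded with GDP instead of GTP.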 To be noted: cell-free CFP-Ran/YFP-importin-beta FRET ratio; hits give high values; concentration not given here.
Regarding `COc1ccc2[nH]cc(/C=C(/C#N)S(=O)(=O)c3ccccc3)c2c1`, the inhibition (usually the drop in the measured response relative to a control, in per cent) is -20.9%. `CCn1c2ccccc2c2cc(NC(=O)CNC)ccc21`: the inhibition is 18.8% (active).

For `CCOCCCNc1c(CC)c(C)c(C#N)c2nc3ccccc3n12`, the inhibition is 10.7%. `Cc1ccc(NC(=O)CSCC(=O)Nc2sccc2C#N)cc1`: the inhibition is -2.13%. As for `COC(=O)[C@]1(C)N[C@H](c2ccc(-c3ccc(Cl)c(Cl)c3)cc2)[C@@H]2C(=O)N(C)C(=O)[C@@H]21`, the inhibition is 1.99%. Take `Cc1ccc2c(C)c(C(=O)N3CCN(c4ccncc4)CC3)oc2c1C`: the inhibition is 1.96%. In the case of `CCOC(=O)C1=C(O)/C(=C/c2cc(C)n(-c3ccccc3)c2C)N=C1C`, the inhibition is 3.69%. Take `CC(=O)c1ccc(S(=O)(=O)N2CCN(c3nc4c(C)c(C)ccc4cc3C#N)CC2)cc1`: the inhibition was 6.35%.

For the compound `CCCc1cc(=O)oc2c(C)c(OCC(=O)NCc3ccccn3)ccc12`, the inhibition was 0.0468%.

Consider `O=C(Nc1cc2ccccc2oc1=O)C1CCCCC1`, for which the inhibition was 4.19%. As for `Fc1ccc(CNc2nc3ccccc3n3nnnc23)cc1`, the inhibition was 28.7% (active). In the case of `COc1cc2c(cc1O)[C@H](Cc1ccc(Oc3cc(C[C@@H]4NCCc5cc(OC)c(O)cc54)ccc3O)cc1)NCC2` it was -9.25%. For `CCCn1nc(NS(=O)(=O)c2ccccc2)c2cc3cc(C)ccc3nc21`, the inhibition is -1.51%. In the case of `CCOC(=O)c1c(C)oc2cc(Br)c(OCC(N)=O)cc12` it was 19% (active); in that of `CN1OC(COC(=O)c2ccc(Cl)cc2)CC1c1ccccc1` (stereo unspecified), 2.75%; in that of `Cc1cc(C)cc(NS(=O)(=O)c2ccc(Oc3ncc(C(F)(F)F)cc3Cl)cc2)c1`, 1.58%. To `CCOc1cc(C(=O)Nc2ccc(S(=O)(=O)Nc3cnc4ccccc4n3)cc2)cc(OCC)c1OCC` belongs 7.91%; to `CC(=O)N[C@H]1[C@H]([C@H](O)[C@H](O)CO)OC(C(=O)O)=C[C@@H]1O`, 1.4%.

`CCCOc1ccc(Cl)cc1Nc1nc(NCCO)nc(N2CCCC2)n1`: the inhibition was -4.43%.

Turning to `CCOc1ccc(-n2c(O)c(/C=N/c3ccnn3Cc3ccncc3)c3ccccc3c2=O)cc1`, the inhibition was 0.299%. With `Cc1ccc(NC(=O)COc2ccc(/C=C3/NC(=O)NC3=O)cc2)cc1`, the inhibition is -1.54%. As to `CC(=O)Nc1ccc(/C=C/C(=O)c2ccccc2)cc1`, the inhibition is -0.329%. To `O=C(Nc1cccc2ncccc12)C(Cl)(Cl)Cl` belongs -1.34%. `CCOc1ccc(N=Cc2c(O)n(-c3cccc(C)n3)c(=O)c3ccccc23)cc1`: the inhibition is 22.9% (active). Take `CCN(CC)c1nc(-c2ccccc2)cc(C(F)(F)F)c1C#N`: the inhibition was 25.9% (active). To `O=C(CN1C(=O)CC(c2ccccc2)S(=O)(=O)c2ccccc21)NC1CCCC1` (stereo unspecified) belongs 0.0598%. Take `CCOC(=O)C1(Cc2cccc(OC)c2)CCN(C(C)COC)CC1` (stereo unspecified): the inhibition was 7.78%.

Turning to `O=C(CCl)NNc1nc(-c2ccccc2)c2cc(Cl)ccc2n1`, the inhibition is -0.54%. For the compound `O=C(NCc1ccco1)c1cccn2c(=O)c3c4c(sc3nc12)CCCC4`, the inhibition was -9.38%. As to `CCOc1ccc(NC(=O)[C@H](C)NC(=O)C2CC(=O)N(c3ccc(OC)cc3)C2)cc1` (stereo partly specified), the inhibition was 2.72%.

As to `CC(Sc1nc(-c2ccccc2)cc(C(F)(F)F)n1)C(=O)Nc1ccc2c(c1)OCO2` (stereo unspecified), the inhibition is -1.24%. Regarding `O=C(NCc1cccnc1)c1cc(S(=O)(=O)N2CCOCC2)c(Cl)cc1Cl`, the inhibition is -0.678%. For `CCOC(=O)c1c(NC(=S)Nc2ccccc2)sc2c1CCN(C)C2`, the inhibition was 70% (active).

On to `O=C(Cc1ccc(-n2c(=O)[nH]c3ccccc3c2=O)cc1)N1CCN(c2cccc(Cl)c2)CC1`, for which the inhibition is 2.52%. Turning to `O=C(Nc1ccc2nc3n(c(=O)c2c1)CCCCC3)c1ccccc1Cl`, the inhibition is -0.768%.

For `COc1ccc(N2CCN(C(=O)COC(=O)c3cccc(S(=O)(=O)Nc4ccccc4OC)c3)CC2)cc1`, the inhibition was -1.93%.

`Cc1nc(Nc2ccccc2F)c2nnn(Cc3ccccc3Cl)c2n1`: the inhibition was 35.1% (active). For `Cc1ccc(-n2c(SCC(=O)N3CCC(C(=O)O)CC3)nc3ccccc3c2=O)cc1C`, the inhibition is -0.912%.

For `COc1ccc(OC)c(S(=O)(=O)N2CCCC(C(=O)N3CCC(C(N)=O)CC3)C2)c1` (stereo unspecified), the inhibition was 6.32%. As to `CCCCn1c(N)c(N(CC(C)C)C(=O)CN(C)S(=O)(=O)c2ccc(F)cc2)c(=O)[nH]c1=O`, the inhibition is 6.85%. To `CCCc1nnc(NC(=O)c2cccs2)s1` belongs -123%; to `CCN(CC)C(=O)c1sc(NC(=O)c2ccco2)c(C#N)c1C`, 5.09%. For the compound `COc1ccccc1/C=C/C1=NC(=C\N(C)C)/C(=O)O1`, the inhibition was 37% (active). On to `CCCn1nc(NS(=O)(=O)c2ccc(F)cc2)c2cc3ccccc3nc21`, for which the inhibition is 4.53%.

For `Cn1cncc1COC(=O)c1ccc(Cl)cc1`, the inhibition was 0.688%. As for `COCCn1c(SC(C)C(=O)NC2CC2)nnc1-c1cccc(C)c1` (stereo unspecified), the inhibition is -0.425%.

As to `O=C(CCNC(=O)c1ccc(Br)cc1)NCCCc1ccccc1`, the inhibition is 1.56%. To `Cc1onc(C(=O)Nc2ccc3c(c2)OCO3)c1[N+](=O)[O-]` belongs 0.97%. Turning to `CC(=O)c1cc(C#N)c(N2CC(C)OC(C)C2)nc1C` (stereo unspecified), the inhibition is 25.3% (active). On to `COC(=O)Cc1[nH]n(-c2nc3ccccc3s2)c(=O)c1C(C)=Nc1ccc(OC)cc1`, for which the inhibition is -3.75%.

Regarding `CCN1C(=O)[C@H]2[C@@H](c3ccc(SC4CCCCC4)c(OC)c3)N[C@@](Cc3ccccc3)(C(=O)OC)[C@H]2C1=O`, the inhibition is -1.26%. Take `CCOc1ccc(C(=O)CCN2CCOCC2)cc1`: the inhibition was 4.03%.

For `COc1ccccc1CCC(=O)OCC(=O)N1CCN(S(=O)(=O)c2ccc(C)cc2C)CC1`, the inhibition is -0.0627%. Take `Cc1cc(C(=O)OC(C)C(=O)NC2CCCCC2C)c(C)o1` (stereo unspecified): the inhibition was -3.61%. With `CCCCCCCCCCCCN1[C@@H](CC(C)=O)c2cc(F)cc(F)c2S1(=O)=O`, the inhibition was -0.304%. For the compound `CCN1N=C(c2ccccc2)CCC1=O`, the inhibition is 2.2%. As to `Cc1ccc(NC(=O)CN2CCc3ccccc3C2)cc1`, the inhibition is -0.397%. On to `Cc1nc(Nc2ccc3c(c2)OCCO3)c2nnn(Cc3ccccc3Cl)c2n1`, for which the inhibition was 3.56%. To `Cc1cc(Nc2ccccc2)n(C(=O)c2ccc(N)cc2)n1` belongs 11.7%; to `COc1ccc2c(CN3CCN(S(=O)(=O)c4cccs4)CC3)cc(=O)oc2c1`, -2.73%. `COc1ccc(C(=O)Cc2cnn(-c3ccccc3)c2)c(O)c1`: the inhibition was 17.5% (active).
